# Shown are actives, neighbours in structure and some others; about 2.4% of the full set was active somewhere.
# D2 PAM-1: positive allosteric modulators of human D2 dopamine receptor; P14416; DiscoveRx D2 beta-arrestin cells, luminescence, 90 min; 100% = 57 uM dopamine signal; potentiation, % (test concentration not listed); 360,000 compounds, 0.23% hits; AID 624464; in the data active = potentiation above about 50%; inconclusive = mostly about 30% to 49%
# Target sequence (P14416 whole entry, looked up): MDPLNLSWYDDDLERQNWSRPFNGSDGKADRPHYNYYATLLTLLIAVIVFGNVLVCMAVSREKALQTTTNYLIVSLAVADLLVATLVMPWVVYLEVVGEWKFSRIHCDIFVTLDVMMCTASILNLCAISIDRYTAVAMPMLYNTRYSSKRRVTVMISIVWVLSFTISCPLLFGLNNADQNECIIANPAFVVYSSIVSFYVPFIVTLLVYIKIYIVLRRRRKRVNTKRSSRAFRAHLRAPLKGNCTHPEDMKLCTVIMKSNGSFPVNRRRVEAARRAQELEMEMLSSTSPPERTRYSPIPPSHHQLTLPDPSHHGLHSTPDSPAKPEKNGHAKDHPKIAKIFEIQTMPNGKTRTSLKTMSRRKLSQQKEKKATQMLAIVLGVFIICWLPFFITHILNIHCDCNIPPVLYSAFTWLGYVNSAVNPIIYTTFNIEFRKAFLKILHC
#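 PathHunter beta-arrestin assay in DiscoveRx D2 cells. Compounds were added with an EC20 of dopamine (50 nM final) for 90 min at 37 deg C. Luminescence was read 1 h after detection reagent, with 57 uM dopamine as the EC100 control.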
# D2 ag-1: D2 dopamine receptor (human) agonism; HEK293 T-REx D2 cells, calcium flux agonist mode; 340,000 compounds, 0.53% hits; P14416; activation, % at 2 µM; AID 485358;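 active = activation over 3 SD above normal in the single-dose calcium agonist read, cut at about 30% in these data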; also: 0% is about no effect
#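 Tetracycline-induced HEK293 Trex cells with D2 receptor force-coupled to calcium signaling, plated overnight at 30 C and loaded with no-wash calcium dye. Calcium flux read kinetically for 180 s after compound addition; responses flag agonists.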
# D2 antag: antagonists of human D2 dopamine receptor; inhibition, % at 10 µM; AID 485344; 340,000 compounds, 2% hits; HEK293 TREx D2 cells, calcium flux, dopamine EC80; P14416; in the data active = inhibition above about 30%; inactive = below that, where a call was filed; also: 0% is about no effect
#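 Compounds are added to dye-loaded, induced HEK293 T-REx cells coupled to calcium release via D2; after a 3 min kinetic read an EC80 dopamine stimulus is given and fluorescence is recorded for 3 more min.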
# D2 ag-2: human D2 receptor agonism in beta-arrestin assay | P14416 | DiscoveRx PathHunter D2 beta-arrestin, luminescence, 90 min; 100% = 57 uM dopamine signal | activation, % (no concentration beside the values) | 360,000 compounds, 0.084% hits; in the data active = activation above about 40%; inconclusive = between about 15% and that limit
#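 DiscoveRx PathHunter D2 beta-arrestin cells (2,100/well) attached overnight, then compound-stimulated 90 min at 37 C in HBSS/10 mM HEPES/0.1% Tween-20 buffer; beta-galactosidase complementation read by luminescence after 1 h at ambient temperature. Dopamine 57 uM final (EC100) as control.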
# D2 PAM-2: positively modulates the human D2 dopamine receptor allosterically; P14416; HEK293 T-REx D2, calcium flux, EC20 dopamine potentiation; potentiation, % at 10 µM; 340,000 compounds, 0.34% hits; AID 485347;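 active = potentiation over 3 SD above the plate norm, cut at about 30% in these data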; also: 0% is about no effect
#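 Tetracycline-induced Hek293 Trex D2 cells, force-coupled to calcium, loaded with no-wash calcium dye. Compound added with 180 s kinetic read for agonism, then EC20 dopamine and a further 180 s read for potentiation.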
# D3 arrestin ag: activates human D3 dopamine receptor beta-arrestin recruitment. shares compounds with D2 ag-1. DiscoveRx D3 beta-arrestin cells, luminescence, 90 min. Potency, µM (titrated, usually from 76.9 µM), without a hit: top-dose activation, hits mostly activators. 2,300 compounds, 4% hits;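 also: potency is read from the fitted curve at half-maximal effect; 100% = dopamine control response; nearly all actives have a fitted effect of over 70% in size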
# D2 ag-3: counter-screen for D3 agonists: human D2 dopamine receptor agonism. 2,300 compounds, 5.9% hits. Potency, µM (highest dose often 76.9 µM), inactives show top-dose activation, actives largely listed as activators. AID 720507. shares compounds with D2 ag-1. DiscoveRx PathHunter D2 beta-arrestin, luminescence, 90 min; response scale: percent relative to full dopamine signal; also: potency is read from the fitted curve at half-maximal effect; % of control where 0% means no effect; nearly all actives have a fitted effect of over 70% in size
# Starred values were filed as active, the others as inactive; ? = inconclusive; · = not tested or not shown. Unless noted, calls follow the shape of the dose curve; as a rule, active = well fitted activation curve with a large enough effect; inconclusive = small, poorly fitted or top-dose-only effect; inactive = flat fitted curve, though single readings scatter.
SMILES,D2 PAM-1,D2 ag-1,D2 antag,D2 ag-2,D2 PAM-2,D3 arrestin ag,D2 ag-3
COc1ccccc1NC(=S)NNC(=O)c1nn(C)c(C)c1Br,-13,2,-4,-6,-6,·,·
CCCCC(=O)Nc1ncc(S(=O)(=O)c2ccc([N+](=O)[O-])cc2)s1,-8,4,-6,?,4,·,·
Cc1nc2ccn(Cc3cccs3)c(=O)c2cc1C(=O)NCc1ccc(Br)cc1,·,0,·,·,6,·,·
CC(=O)Oc1ccccc1N(C(C)=O)S(=O)(=O)c1ccc2ccccc2c1,-6,1,-12,-2,0,·,·
COc1ccc(-c2cn(Cc3ccc4c(c3)C(=O)c3ccccc3C4=O)nn2)cc1,-1,1,13,3,-1,40µM*,35µM*
O=C1Cc2cc(S(=O)(=O)N3CCN(c4ccccc4)CC3)ccc2N1,-7,1,-14,-6,-2,·,·
Nc1nonc1-n1nnc(C(=O)N/N=C/c2cccs2)c1-c1ccc2c(c1)OCO2,10,20,7,-2,18,-6%,0%
c1ccc(COc2ccc(CN3CCN(c4ccccn4)CC3)cc2)cc1,18,77*,75*,47*,-23,?,11µM*
CCOC(=O)C1(CCOC)CCN(Cc2cccc(OCc3ccccc3)c2)CC1,-4,63*,37*,1,-20,0%,25%
CN1CCCC(CN2c3ccccc3Sc3ccccc32)C1 (stereo not given),-32,·,·,-1,·,·,·
Cc1ccc(NC(=O)CC(NC(=O)c2ccccc2Cl)c2ccccc2)nc1 (stereo not given),0,0,-19,8,-8,-2%,-3%
S=C(Nc1ccc(Cl)cc1)NC1CCCCC1,-5,5,-7,0,-4,·,·
CCc1ccc(NC(=O)Cc2c(C(=O)O)c(C)cn2C)cc1,·,0,·,·,3,·,·
COc1ccc(OCc2cc(C(=O)N[C@H]3CCCCNC3=O)no2)c(Cl)c1,21,0,16,-1,-3,·,·
Cc1ccc2onc(CC(=O)N3CCN(c4cccc(Cl)c4)CC3)c2c1,·,0,·,·,-5,·,·
COC(=O)c1cc2c(ccn2-c2ccc(F)cc2)n1Cc1ccc(OC)cc1,-6,5,28,4,3,-14%,?
CCCCCCCC/C=C\CCCCCCCC(=O)NCCc1ccc(O)c(O)c1,?,39*,57*,100*,7,4µM*,16µM*
COc1cc(C#Cc2c(-c3ccccc3OC)oc3ccccc23)cc(OC)c1,-2,3,0,-8,4,-2%,2%
CCOc1ccccc1CNC(=O)CCC(=O)N1CCSc2ccccc21,·,0,·,·,1,·,·
Cc1cc(NC(=O)C(C)SCC(=O)OC(C)C(=O)Nc2ccccc2C)no1 (stereo not given),-1,1,14,-3,-13,·,·
CC1CN(CCn2cnc3c(N)ncnc32)CC(C)O1 (stereo not given),-4,0,46*,0,5,1%,-1%
CC1O[C@@H](OC2C(COC3OC(CO)C(O)[C@H](O)C3O)OC(OC3CC[C@]4(C)C(CC[C@@]5(C)[C@@H]4CC=C4[C@@H]6CC(C)(C)CC[C@]6(CO)C(O)C[C@]45C)C3(C)C)C(O)C2O)C(O)C(O)C1O (stereo not given in full),-52,·,·,0,·,·,·
CCNC(=S)N(CCc1c(C)[nH]c2ccc(Cl)cc12)Cc1cccnc1,-10,18,3,3,-4,·,·
O=C(N1CCN(c2ccccc2)CC1)C12CC3CC(CC(C3)C1)C2,-2,80*,72*,7,-30,22%,21%
